Measured values from PubChem BioAssay (NCI).
About 83,000 compounds went through this panel and 20% of them were active in at least one assay; those are over-represented in the sample as a whole.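 Each cell line was grown in a 96-well plate and treated with one concentration of compound for 48 hours. Values below 10 were considered active.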 Calls of active or inactive are those of the source.

Columns and labels:
Experiment in all cases: NCI-60 one-dose screen, 48 h (100 = growth as untreated, 0 = no growth, -100 = all killed)
[1] = test system: HT29 colon; details: 10 µM unless noted
[2] = test system: SNB-75 CNS; details: 10 µM unless noted
[3] = test system: SNB-19 CNS; details: 10 µM unless noted
[4] = test system: U251 CNS; details: 10 µM unless noted
[5] = test system: PC-3 prostate; details: 10 µM unless noted
[6] = test system: SK-MEL-5 melanoma; details: 10 µM unless noted
[7] = test system: UACC-62 melanoma; details: 10 µM unless noted
[8] = test system: SK-MEL-28 melanoma; details: 10 µM
[9] = test system: SK-MEL-2 melanoma; details: 10 µM unless noted
[10] = test system: EKVX NSCLC; details: 10 µM unless noted
[11] = test system: SN12C renal; details: 10 µM unless noted
[12] = test system: UO-31 renal; details: 10 µM unless noted
[13] = test system: TK-10 renal; details: 10 µM unless noted
[14] = test system: ACHN renal; details: 10 µM unless noted
[15] = test system: CAKI-1 renal; details: 10 µM unless noted
[16] = test system: CCRF-CEM leukemia; details: 10 µM unless noted
[17] = test system: MOLT-4 leukemia; details: 10 µM unless noted
[18] = test system: SR leukemia; details: 10 µM unless noted
[19] = test system: LOX IMVI melanoma; details: 10 µM unless noted
[20] = test system: A498 renal; details: 10 µM unless noted

Measured: growth

CNCCNc1nc2ccccc2c2c(=O)c3cccc(C)c3sc12
active: [1] -25.6% | [8] -60.1% | [14] -29.9% | [17] -29.5% | [18] -29.9%
inactive: [2] 38.4% | [3] 53.2% | [4] 25.4% | [5] 41.4% | [6] 46.3% | [7] 42% | [9] 91.4% | [10] 46.4% | [11] 32.5% | [12] 29.6% | [13] 41.7% | [15] 17.9% | [16] 21%

COc1cc(C2C3=C(COC3=O)N(CCO)c3cc4c(cc32)CCC4)cc(OC)c1O (stereo not given)
inactive: [3] 31.2% | [4] 15.3% | [5] 31.7% | [6] 11.8% | [7] 39.8% | [19] 28.2% | [9] 89% | [10] 34.3% | [11] 33.5% | [12] 49.7% | [13] 45% | [14] 42.8% | [15] 21.1% | [20] 17.2% | [16] 17.2% | [17] 20.6% | [18] 33.1%
active: [1] 0.722% | [2] 3.02%

CC(C)C[C@H](C(=O)N[C@H](C(N)=O)C(C)C)N1CC=CCN(OCc2ccccc2)S1(=O)=O
inactive: [1] 102% [2.5 µM] | [2] 69.7% [2.5 µM] | [3] 94.7% [2.5 µM] | [4] 97.1% [2.5 µM] | [5] 98.5% [2.5 µM] | [6] 106% [2.5 µM] | [7] 98.8% [2.5 µM] | [19] 95.7% [2.5 µM] | [9] 98.9% [2.5 µM] | [10] 114% [2.5 µM] | [11] 94.9% [2.5 µM] | [12] 83.6% [2.5 µM] | [13] 102% [2.5 µM] | [14] 97.8% [2.5 µM] | [15] 99.4% [2.5 µM] | [20] 108% [2.5 µM] | [16] 92.4% [2.5 µM] | [17] 82.5% [2.5 µM] | [18] 93.4% [2.5 µM]

COc1cc2nc(NC3CCC3)nc(NC3CCN(C(C)C)CC3)c2cc1OC
inactive: [1] 14.5% | [2] 46.8% | [3] 91% | [4] 21.5% | [5] 58.9% | [6] 14.5% | [7] 83.5% | [8] 38.1% | [9] 91.5% | [10] 83.5% | [11] 92.2% | [12] 80.6% | [13] 46.8% | [14] 57.2% | [15] 92.2% | [20] 75.9% | [16] 46.5% | [17] 45.5%
active: [18] 2.34%

Cc1ccc(NC2=CC(=O)C(=O)c3ccccc32)c(C)c1
inactive: [1] 48.4% | [2] 35.2% | [3] 28.1% | [4] 33.3% | [5] 35.4% | [9] 76.6% | [10] 143% | [11] 44.1% | [12] 71.2% | [13] 80.8% | [14] 15.9% | [15] 82.7% | [20] 109% | [16] 43.7% | [17] 36.9% | [18] 56.4%
active: [6] -97.3% | [7] -59.5% | [19] -23.2%

O=c1oc2ccc(-c3ccc(F)cc3F)cc2c(=O)n1-c1ccc(Cl)c(C(F)(F)F)c1
inactive: [1] 53.1% | [3] 33.9% | [19] 32.1% | [10] 55.4% | [11] 11.2% | [12] 75.6% | [13] 15.8% | [14] 18.2% | [16] 13.2%
active: [2] 6.37% | [4] 6.46% | [5] 5.88% | [6] -69.6% | [7] 0.294% | [9] -18.1% | [15] -8.76% | [20] -43.5% | [17] 6.67%

CCOC(=O)C1=C(C)c2ccc(OC)c(OC)c2C1
inactive: [1] 95% | [2] 89.9% | [3] 104% | [4] 90.4% | [5] 102% | [6] 96.3% | [7] 98.5% | [19] 96.1% | [9] 89.5% | [10] 98.8% | [11] 108% | [12] 95.5% | [13] 87.2% | [14] 103% | [15] 100% | [20] 96.3% | [16] 93% | [17] 87.7% | [18] 73.4%

O=C1NC(=S)NC(=O)C1=Cc1cn(Cc2cn(Cc3cccc4ccccc34)nn2)c2ccccc12
inactive: [1] 114% | [2] 79.4% | [3] 97.9% | [4] 102% | [5] 93.9% | [6] 93.9% | [7] 88.3% | [8] 103% | [9] 114% | [10] 96.4% | [11] 94.4% | [12] 67.7% | [13] 134% | [14] 96% | [15] 80.3% | [20] 83.7% | [16] 98.7% | [17] 96.2%

COc1cc2nc(-c3cccc4cccnc34)nc(NC3CCN(Cc4ccccc4)CC3)c2cc1OC
active: [1] -87.2% | [2] -87.8% | [3] -78.2% | [4] -78.4% | [5] -84.4% | [6] -96.8% | [7] -82.3% | [8] -76.9% | [9] -77.8% | [10] -66.2% | [11] -82.4% | [12] -83% | [13] -88.7% | [14] -94.5% | [15] -88.3% | [20] -72.2% | [16] -30.1% | [17] -32.4% | [18] -7.18%

COc1cc(C2C3=C(COC3=O)N(CCO)c3cc4c(cc32)OCCO4)cc(OC)c1O (stereo not given)
active: [1] 3.06% | [2] -17.9%
inactive: [3] 26.8% | [4] 19.7% | [5] 27.2% | [6] 12.9% | [7] 33.5% | [19] 33% | [9] 76.5% | [10] 41% | [11] 39.8% | [12] 60.3% | [13] 47.4% | [14] 37.2% | [15] 39.8% | [20] 25.5% | [16] 15.5% | [17] 29.7% | [18] 23%

O=S1(=O)N(Cc2ccccc2)[C@@H](Cc2ccccc2)[C@H](O)[C@H](O)[C@H](Cc2ccccc2)N1Cc1ccccc1
inactive: [2] 13.3% | [3] 17% | [13] 60.4% | [20] 18.5%
active: [1] 6.95% | [4] 4.33% | [5] 4.89% | [6] -1.02% | [7] 5.81% | [19] -11.3% | [9] -5.68% | [10] -1.3% | [11] 5.15% | [12] 0% | [14] -7.05% | [15] -19.1% | [16] 7.73% | [17] 5.65% | [18] 4.45%

Cc1sc2ncn(CC(=O)Nc3ccc(S(N)(=O)=O)cc3)c(=O)c2c1C
inactive: [1] 107% | [2] 86.1% | [3] 98.5% | [4] 100% | [5] 101% | [6] 99.3% | [7] 96.5% | [19] 99% | [9] 106% | [10] 95.8% | [11] 98.6% | [12] 73.1% | [13] 109% | [14] 103% | [15] 95.4% | [20] 100% | [16] 105% | [17] 102% | [18] 117%

C[C@@H](C(=O)NCCCC#Cc1cnc(Nc2ccc(C#N)cc2)nc1NC1CC1)N(C)C(=O)/C=C/CN(C)C
active: [20] -5.21% | [17] 7.9% | [18] 9.79%
inactive: [1] 19.3% | [2] 80.5% | [3] 58.9% | [4] 21.4% | [5] 63.2% | [6] 35.9% | [7] 52.2% | [19] 49% | [9] 65.3% | [10] 33.5% | [11] 35.9% | [12] 28.6% | [13] 63% | [14] 14.3% | [15] 60.1% | [16] 13.8%

COc1cc(C2CC(c3ccc(Nc4nc(NCCO)nc(N5CCOCC5)n4)cc3)=NN2c2cc(Cl)cc(Cl)c2)cc(OC)c1OC (stereo not given)
inactive: [1] 33.6% | [2] 28.2% | [3] 72.6% | [4] 47.7% | [5] 34.1% | [6] 60.1% | [7] 48.6% | [19] 30.9% | [9] 94.7% | [10] 55.5% | [11] 65.5% | [12] 42% | [13] 93.3% | [14] 47.6% | [15] 46.4% | [20] 52% | [16] 48% | [17] 33.2% | [18] 23.2%

O=c1oc2ccc(Br)cc2c(=O)n1-c1ccc(Br)cc1F
active: [2] -42.4% | [4] -5.99% | [5] -4.81% | [6] -84.8% | [7] -40.7% | [19] 2.66% | [9] -18% | [10] 3.25% | [11] -1.73% | [12] -19.5% | [14] -6.06% | [15] -10.6% | [16] 9% | [17] -16.6% | [18] 3.7%
inactive: [1] 34.8% | [3] 16.9% | [13] 18.9%

Cc1ccc(C2CC(c3ccc(Nc4nc(NCCO)nc(Nc5ccc(Cl)cc5)n4)cc3)=NN2c2cc(Cl)cc(Cl)c2)cc1 (stereo not given)
inactive: [1] 107% | [2] 85.2% | [3] 106% | [4] 97.4% | [5] 98.9% | [6] 92.4% | [7] 89.5% | [8] 105% | [9] 122% | [10] 82.7% | [11] 96.4% | [12] 70.4% | [13] 113% | [14] 95.3% | [15] 73.5% | [20] 79.1% | [16] 96.8% | [17] 93.7% | [18] 107%
